Assay outcomes: PubChem, National Center for Advancing Translational Sciences (NCATS)
Only some compounds are listed: those with a hit (about 2.8% of all), similar ones and a draw of the others.
POLB inh – blocks human DNA polymerase beta activity | Potency, µM (top dose mostly 114 µM), inactives show at the top dose activity change, negative = inhibition, most hits filed as inhibitors | P06746 | 340,000 tested, 1.3% active | AID 485314 | Pol beta primer extension/strand displacement, fluorescence kinetic; further: potency means the concentration at half of the fitted maximal effect; on the % scale 0 is the no-effect control and ±100 the full control effect
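Pol beta (10 nM) and compounds were preincubated 15 min at room temperature, then 50 nM substrate (final) started primer extension/strand displacement. Reads were taken at 0 and 10 min; concentration-response data were fitted to a four-parameter Hill equation.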
PI5P4Ka inh – inhibitors of human PI5P4K alpha. P48426. PI5P4Kalpha enzyme, ADP-Glo luminescence, 60 min; hits give low values. max response, %. 330,000 tested, 1.2% active. AID 652105; active means max response of -50% or lower; inconclusive means between -30% and -50%; inactive means -30% or higher; further: value at the top dose of about 77 µM; on the % scale 0 is the no-effect control and ±100 the full control effect
Target sequence (P48426 whole entry, looked up): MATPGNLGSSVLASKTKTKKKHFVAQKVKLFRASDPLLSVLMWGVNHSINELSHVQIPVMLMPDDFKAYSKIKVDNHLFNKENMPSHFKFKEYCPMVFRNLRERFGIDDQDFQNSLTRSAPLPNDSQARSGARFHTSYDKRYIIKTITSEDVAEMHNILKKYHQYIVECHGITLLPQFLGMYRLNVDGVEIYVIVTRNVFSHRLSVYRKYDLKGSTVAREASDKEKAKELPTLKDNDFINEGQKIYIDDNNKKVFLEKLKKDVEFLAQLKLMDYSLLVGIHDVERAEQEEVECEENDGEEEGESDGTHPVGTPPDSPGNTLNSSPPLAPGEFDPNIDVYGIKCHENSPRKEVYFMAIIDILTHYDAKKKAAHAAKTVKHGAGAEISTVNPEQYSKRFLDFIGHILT
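PI5P4Kalpha ADP-Glo assay; 5 microM ATP final; 60 min RT reaction; HEPES pH 7.4/EGTA/CHAPS, 5% DMSO; controls lacking substrate or enzyme; luminescent end-point.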
POLK inh – DNA polymerase kappa (human) inhibition | Q9UBT6 | Potency, µM (doses to about 107 µM), without a hit: at the highest dose activity, negative = inhibition, usual class: inhibitors | 400,000 tested, 0.53% active | purified Pol kappa, fluorescent DNA synthesis assay, 10 min; further: potency means the concentration at half of the fitted maximal effect; on the % scale 0 is the no-effect control and ±100 the full control effect
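Kinetic fluorescence readout at 0 and 10 min followed reaction start with substrate at 50 nM final. Beforehand, enzyme (10 nM Pol kappa) stood 15 min with compound at room temperature; buffer-only wells were negative controls.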
PI4K2A inh – inhibitors of human PI4K2A; Q9BTU6; activity change, negative = inhibition, % at 76.9 µM; purified PI4K2A, ADP-Glo luminescence, 1 h; hits give low values; 420,000 tested, 0.13% active; in the data active means activity change below about -50%; inconclusive means mostly about -30% to -49%;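 further: -100% = wells without enzyme as full effect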
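ADP-Glo luminescence measured ADP generated by PI4K2A enzyme (4 ug/mL before mixing) with 1.2 mM PI substrate (pre-mix) and 300 microM ATP (pre-mix). Tris pH7.5 buffer with MgCl2, Triton X-100; 1 h reaction at ambient temperature.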
Pol eta inh – inhibitors of human DNA polymerase eta. 390,000 tested, 1.2% active. recombinant Pol eta, fluorescent DNA replication assay. Potency, µM (doses to about 114 µM), for inactives: at the highest dose activity change, negative = inhibition, hits mostly inhibitors; further: potency means the concentration at half of the fitted maximal effect; on the % scale 0 is the no-effect control and ±100 the full control effect
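Fluorescent replication assay: 50 nM final substrate added after a 15 min room-temperature compound preincubation with 10 nM enzyme. Signal taken at 0 min and again at 10 min.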
POLI inh – blocks human DNA polymerase iota activity; Q9UNA4; Pol iota fluorescent replication assay, 10 min; Potency, µM (titrated, usually from 115 µM), inactives show top-dose activity, negative = inhibition, usual class: inhibitors; 390,000 tested, 1% active; further: potency means the concentration at half of the fitted maximal effect
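Fluorescent replication assay read twice, at 0 min and 10 min after adding 50 nM (final) substrate. Enzyme (10 nM) and compounds were first incubated 15 min at room temperature; enzyme-free buffer wells were negative controls.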
* = called active by the depositor; [ ] = dose if it differs, or a comment. Unless noted, the call rests on the fitted dose curve; in most records, active means well fitted inhibition curve with a large enough effect; inconclusive means small, poorly fitted or top-dose-only effect, or another doubt; inactive means no such curve, though single readings can be large or run the other way.

For COc1ccc(/C=C2/SC(=O)N(CCC(=O)Nc3ccc(C)cc3)C2=O)cc1OC the results were POLB inh -1%.
`O=C(O)CCn1c2c(c3ccccc31)C[C@H](NS(=O)(=O)c1ccc(F)cc1)CC2` gave POLK inh 3%[19.4 µM] and PI4K2A inh 1.
COc1ccc2c(CC(=O)NCc3ccc4c(c3)OCO4)coc2c1 was read as POLB inh 18µM*, POLK inh inconclusive, PI4K2A inh -19, Pol eta inh 50µM* and POLI inh inconclusive.
`COc1ccc(CC(=O)NO)cc1OC` gave POLK inh 9% and POLI inh 13%.
`Oc1[nH]c2ccc(Br)cc2c1N=NC(=S)N1CCOCC1` gave POLB inh 19%, PI5P4Ka inh -54*, POLK inh -27%, PI4K2A inh 16, Pol eta inh -5% and POLI inh 9%.
For CCOc1ccccc1NC(=O)COC(=O)c1cn(CC)c2nc(C)ccc2c1=O the results were POLB inh 0%, POLK inh -2%, PI4K2A inh 0, Pol eta inh 2% and POLI inh 8%.
COC(=O)C1=C[C@@H](C(=O)OC)C2C3=C(C(=O)[C@@]2(CC(C)C)NC(=O)c2ccccc2)[C@H](C)n2c(=O)n(C)c(=O)n2[C@@H]3C1 (stereo partly drawn) was read as POLK inh -12% and POLI inh -2%.
For CN(CCO)c1cc(Sc2nc3ccccc3s2)c2nonc2c1[N+](=O)[O-] the results were POLB inh 8%, POLK inh -16%, PI4K2A inh -20, Pol eta inh -14% and POLI inh 22µM*.
For Cc1nn2c(-c3cccc(NC(=O)CN4CCOCC4)c3)nnc2c2ccccc12 the results were POLK inh 1%[60.1 µM], PI4K2A inh -9, Pol eta inh inconclusive and POLI inh 40µM*.
`CC(C)n1cc(/C=N/Nc2ccc(Cl)c(C(=O)O)c2)c2ccccc21` gave POLB inh 32µM*.
`O=C(NCCn1cc(SCc2ccc(Br)cc2)c2ccccc21)c1cccs1` gave POLB inh -1%, POLK inh 0%, PI4K2A inh 17, Pol eta inh -23% and POLI inh 8%.
For Cc1ccc(CNC(=O)Nc2cc(C(=O)NCc3ccc(C(C)C)cc3)ccc2N2CCCC2)cc1 the results were POLB inh 20%, POLK inh -12%[60.1 µM], PI4K2A inh 1, Pol eta inh -16% and POLI inh 19%.
Screening CCC1=Nc2cc(C(=O)NC(C)c3ccccc3)ccc2Sc2ccc(Cl)cc21 (stereo not drawn) returned POLB inh -22%, POLK inh 0%, PI4K2A inh 5, Pol eta inh -14% and POLI inh 10%.
`O=C(O)CCc1ccc(-c2cccs2)n1NC(=O)c1ccc(O)cc1` gave POLB inh inconclusive, POLK inh inconclusive, PI4K2A inh -8, Pol eta inh 89µM* and POLI inh inconclusive.
O=C(NCc1ccc(Cl)cc1)C1CCCN(c2ncnc3onc(-c4ccc(F)cc4)c23)C1 (stereo not drawn) was read as POLB inh 2%, POLK inh 0%, PI4K2A inh 1, Pol eta inh -25% and POLI inh 20%.
Screening COc1ccc(C(=O)COC(=O)c2ccc3c(c2)OCCO3)c(OC)c1 returned PI5P4Ka inh -26, POLK inh -26%, PI4K2A inh -3, Pol eta inh inconclusive and POLI inh inconclusive.
Cc1cc(-c2csc(NC(=O)c3ccc(=O)n(C)n3)n2)c(C)n1CC1CCCO1 (stereo not drawn) was read as POLB inh -27%, PI5P4Ka inh -3, POLK inh inconclusive, PI4K2A inh inconclusive, Pol eta inh inconclusive and POLI inh 11µM*.
O=S(=O)(O)c1cccc2cccnc12 was read as POLK inh 7% and POLI inh -4%.
Screening O=C(COC(=O)c1cc(-c2ccccc2Cl)nc2ccccc12)Nc1ncc(C(F)(F)F)cc1Cl returned POLB inh 32µM*, PI5P4Ka inh -5, POLK inh inconclusive, PI4K2A inh 1, Pol eta inh inconclusive and POLI inh inconclusive.
Screening OC(c1ccc(Cl)cc1)c1ncc(-c2cccc(C(F)(F)F)c2)[nH]1 (stereo not drawn) returned PI5P4Ka inh 11 and PI4K2A inh -7.
For CCOc1ccccc1N1CCN(S(=O)(=O)c2ccc3c4c(cccc24)C(=O)N3)CC1 the results were POLB inh inconclusive, PI5P4Ka inh inconclusive, POLK inh 45µM*, PI4K2A inh -8, Pol eta inh 79µM* and POLI inh 14µM*.
`COc1cc(NC(=O)CSc2nnc3c(n2)[nH]c2ccc(S(=O)(=O)NC(C)C)cc23)cc(OC)c1OC` gave POLB inh inconclusive, PI5P4Ka inh inconclusive, POLK inh inconclusive, PI4K2A inh 1, Pol eta inh 18µM* and POLI inh 45µM*.
`COc1ccc(OC)c2c(C)c(C)[nH]c12` gave POLB inh 28µM*, PI5P4Ka inh 3, POLK inh -10%, PI4K2A inh -6, Pol eta inh -17% and POLI inh -16%.
For O=[N+]([O-])c1ccc(-c2nc(Nc3ccc(O)cc3)c3ccccc3n2)cc1 the results were POLB inh -28%, PI5P4Ka inh -7, POLK inh 0%, PI4K2A inh 1, Pol eta inh -2% and POLI inh 25%.
O=C(CSc1nc2ccccc2c(=O)n1Cc1ccc(C(=O)NC2CC2)cc1)NCc1ccco1 was read as POLB inh 79µM*, PI5P4Ka inh 1, POLK inh -34%, PI4K2A inh -2, Pol eta inh inconclusive and POLI inh inconclusive.
CC1=Nc2ccccc2/C1=C/c1sc(=S)n(-c2cccc(C(=O)O)c2)c1O was read as POLB inh -22%, PI5P4Ka inh -55*, POLK inh inconclusive, PI4K2A inh -1, Pol eta inh 35µM* and POLI inh inconclusive.
`O=C(COc1cccnc1[N+](=O)[O-])c1ccc(Cl)s1` gave POLB inh 32µM*, PI5P4Ka inh -86*, POLK inh 79µM*, PI4K2A inh -8, Pol eta inh 45µM* and POLI inh 11µM*.
`CC(C)(C)NC(=S)N/N=C\c1ccc(-c2ccc([N+](=O)[O-])cc2)o1` gave POLB inh 6%, PI5P4Ka inh 0, POLK inh 1%, PI4K2A inh 5, Pol eta inh -9% and POLI inh -5%.
`CC1(C)CC(=O)C(N=Nc2cc(C(F)(F)F)ccc2Cl)=C(O)C1` gave POLB inh -1%, PI5P4Ka inh 4, POLK inh 6%, PI4K2A inh 2, Pol eta inh -16% and POLI inh 15%.
